Screen size: about 100,000 compounds; about 4,200 (4.2%) were called active. The full list was thinned out, with actives kept by preference. A number with no mark means an inactive call.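 Rule for the calls: active = single-dose well whose peak fluorescence ratio is a statistical outlier from its plate by either plate-standardised score or position-corrected B-score; inactive = the rest.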

From PubChem BioAssay AID449739 (Vanderbilt High Throughput Screening Facility, 2010) come the findings set out here.

Chain of Voltage-dependent T-type calcium channel subunit alpha-1H (Homo sapiens) (O95180 whole entry, looked up): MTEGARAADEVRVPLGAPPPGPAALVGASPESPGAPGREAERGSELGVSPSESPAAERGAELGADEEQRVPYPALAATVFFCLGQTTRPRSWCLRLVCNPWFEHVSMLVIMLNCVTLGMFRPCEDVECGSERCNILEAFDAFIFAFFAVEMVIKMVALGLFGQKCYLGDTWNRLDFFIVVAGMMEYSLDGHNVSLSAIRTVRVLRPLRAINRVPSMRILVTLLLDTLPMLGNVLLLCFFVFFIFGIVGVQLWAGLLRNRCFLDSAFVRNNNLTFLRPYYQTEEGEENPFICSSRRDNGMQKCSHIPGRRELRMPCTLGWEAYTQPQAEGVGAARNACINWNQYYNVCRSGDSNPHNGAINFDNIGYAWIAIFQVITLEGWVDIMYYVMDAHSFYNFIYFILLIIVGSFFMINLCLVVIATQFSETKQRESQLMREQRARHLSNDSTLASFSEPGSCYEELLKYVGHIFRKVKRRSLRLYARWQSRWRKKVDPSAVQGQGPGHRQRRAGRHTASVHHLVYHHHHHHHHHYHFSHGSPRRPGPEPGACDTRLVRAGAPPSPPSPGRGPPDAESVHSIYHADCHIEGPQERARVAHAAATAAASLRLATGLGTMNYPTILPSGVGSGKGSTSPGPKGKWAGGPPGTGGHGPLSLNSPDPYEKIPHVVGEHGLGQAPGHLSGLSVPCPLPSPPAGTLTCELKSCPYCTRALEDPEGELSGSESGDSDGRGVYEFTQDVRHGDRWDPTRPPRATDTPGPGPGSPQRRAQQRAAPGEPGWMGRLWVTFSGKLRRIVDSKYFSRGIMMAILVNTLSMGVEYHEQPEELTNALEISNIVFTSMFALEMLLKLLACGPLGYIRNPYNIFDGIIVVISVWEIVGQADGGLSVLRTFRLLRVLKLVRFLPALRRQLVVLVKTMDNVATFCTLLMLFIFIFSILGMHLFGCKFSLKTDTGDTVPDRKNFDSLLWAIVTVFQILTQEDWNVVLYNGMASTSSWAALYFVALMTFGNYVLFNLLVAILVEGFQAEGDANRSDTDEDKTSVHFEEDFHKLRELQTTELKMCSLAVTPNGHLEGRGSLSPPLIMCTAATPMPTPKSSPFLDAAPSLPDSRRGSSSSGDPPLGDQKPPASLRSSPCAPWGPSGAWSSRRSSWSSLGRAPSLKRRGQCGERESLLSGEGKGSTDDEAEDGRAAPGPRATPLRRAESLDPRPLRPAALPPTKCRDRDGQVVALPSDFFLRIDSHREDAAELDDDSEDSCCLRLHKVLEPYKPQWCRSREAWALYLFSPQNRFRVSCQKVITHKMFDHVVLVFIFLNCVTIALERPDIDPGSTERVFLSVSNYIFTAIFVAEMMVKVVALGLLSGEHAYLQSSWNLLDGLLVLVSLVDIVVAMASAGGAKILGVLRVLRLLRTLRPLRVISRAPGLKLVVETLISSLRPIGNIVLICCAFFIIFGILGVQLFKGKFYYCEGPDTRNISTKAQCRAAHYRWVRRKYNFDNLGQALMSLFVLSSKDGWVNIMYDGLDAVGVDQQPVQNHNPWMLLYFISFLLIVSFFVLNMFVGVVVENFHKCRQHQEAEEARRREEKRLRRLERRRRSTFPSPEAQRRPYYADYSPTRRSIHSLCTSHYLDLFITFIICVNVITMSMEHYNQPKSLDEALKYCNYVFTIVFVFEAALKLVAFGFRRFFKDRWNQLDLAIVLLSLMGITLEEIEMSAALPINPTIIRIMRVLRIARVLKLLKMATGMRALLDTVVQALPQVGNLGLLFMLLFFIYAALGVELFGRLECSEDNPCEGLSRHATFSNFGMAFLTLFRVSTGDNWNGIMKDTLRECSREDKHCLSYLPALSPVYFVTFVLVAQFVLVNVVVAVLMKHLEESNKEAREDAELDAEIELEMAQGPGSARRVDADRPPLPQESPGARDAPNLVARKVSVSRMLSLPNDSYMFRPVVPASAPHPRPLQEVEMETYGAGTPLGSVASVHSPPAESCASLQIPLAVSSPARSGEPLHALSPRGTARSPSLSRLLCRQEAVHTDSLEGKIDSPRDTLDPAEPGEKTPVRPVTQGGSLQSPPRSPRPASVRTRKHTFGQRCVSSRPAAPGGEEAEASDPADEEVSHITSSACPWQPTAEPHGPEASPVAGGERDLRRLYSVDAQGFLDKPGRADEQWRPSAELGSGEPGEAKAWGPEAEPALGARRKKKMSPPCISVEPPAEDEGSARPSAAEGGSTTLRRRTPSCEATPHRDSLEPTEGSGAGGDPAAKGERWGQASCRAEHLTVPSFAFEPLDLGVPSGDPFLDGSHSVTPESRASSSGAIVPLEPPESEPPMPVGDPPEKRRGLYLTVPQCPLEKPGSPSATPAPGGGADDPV

This assay has as its target Voltage-dependent T-type calcium channel subunit alpha-1H (Homo sapiens) (UniProt O95180). The assay is described as follows: Cav3.2 calcium influx blockers – cell-based, Fluo-4 calcium fluorescence, FDSS, MLSMR library, primary screen (AID 449739). To be noted: Cav3.2-expressing cells, at 10 µM, active compounds read low.
Take `CCOc1ccc(N(CC(=O)NCc2ccc(OC)cc2)S(=O)(=O)c2c(C)noc2C)cc1`: the B-score was 0.15.

`CCOc1ccc(-c2nnn(CC(=O)N3CCN(c4ccc(F)cc4)CC3)n2)cc1OCC`: the B-score is 0.122.

In the case of `CC1(C)S[C@@H]2[C@H](N=CN3CCCCCC3)C(=O)N2[C@H]1C(=O)O`, the B-score was 0.247. Under `CN(C(=O)CC(NC(=O)c1ccccc1)(c1ccccc1)c1ccccc1)c1ccccc1` stands -8.96 (active); under `COc1cccc(C(=O)NNC(=O)c2ccccc2Br)c1`, 0.232.

As for `Cc1ccccc1NC(=O)c1ccccc1`, the B-score is 0.346. With `C=CCCN(Cc1ccccc1)S(=O)(=O)c1ccccc1Br`, the B-score is 0.0805. `COc1ccc(CCNC(=O)c2ccco2)cc1`: the B-score was 0.807.

Turning to `COc1ccc(-c2[nH]nc(-c3ccccc3)c2-c2nc3ccccc3[nH]2)cc1`, the B-score is -6.24 (active). For `COc1cnc(SCc2ccc(Cl)c(Cl)c2)nc1Cl`, the B-score was -1.35.

As for `Cc1ccc(NC(=O)c2nc[nH]c2C(=O)N[C@@H](CCCCNC(=O)OC(C)(C)C)C(=O)OC(C)(C)C)cc1`, the B-score was -0.574. With `Cc1cnc(NC(=O)CSc2nnc(-c3ccc(Cl)cc3Cl)n2N)s1` the figure was -4.55 (active); with `CCOC(=O)COc1ccc(Cl)cc1C1NC(=O)NC(C)=C1C(C)=O` (configuration not stated), 0.0116.

For `CCOc1cc(-c2noc(CCC(=O)N3CCOCC3)n2)ccc1OC`, the B-score is 0.164. Under `CC(Cc1cccs1)NC(=O)NC1CCCCC1` (configuration not stated) stands -2.2.

As for `Cc1cc(C(=O)CSc2nc(N)cc(=O)[nH]2)c(C)n1CCc1ccc(Cl)cc1`, the B-score was 0.737. For `CCN1CCN(C(=O)/C=C\C(=O)O)CC1`, the B-score is -0.00536. With `C=CCC1(C(=O)N(C)Cc2ccccc2)CCN(C(=O)OC(C)(C)C)CC1` the figure was -0.119; with `O=C(CN1CCN(S(=O)(=O)c2ccc(F)cc2)CC1)Nc1ccccc1F`, 0.623. Turning to `O=C(CCCC(=O)N(CC(=O)NC1CCCC1)Cc1ccccc1Cl)Nc1ccccn1`, the B-score was -1.66. With `c1ccc2c(CSCc3nc4ccccc4[nH]3)cccc2c1` the figure was -7.7 (active); with `CC1CCN(CC(=O)c2c[nH]c3ccccc23)CC1`, -0.109; with `CCOc1ccc(NC(=O)CC2NCCNC2=O)cc1` (configuration not stated), 0.0128. On to `CC1=CC(C)(C)N(C(=O)CSc2nnc(-c3ccccc3)o2)c2ccc(C)cc21`, for which the B-score was -4.16 (active). For the molecule `Cc1cc2ncn(CCCCOc3ccccc3)c2cc1C`, the B-score is -4.34 (active). Under `Cc1cc([N+](=O)[O-])ccc1NCc1cccc([N+](=O)[O-])c1` stands 0.0686. Turning to `O=C(CN1CCN(C2CCCCC2)CC1)Nc1ccccc1N1CCCCC1`, the B-score was -0.124.

Turning to `COc1ccc(-c2n[nH]c(C)c2-c2ccc(OC)c(OC)c2)c(O)c1`, the B-score was -1.02. Turning to `COc1cccc(N2CCN(C(=O)Nc3ccc4c(c3)NC(=O)CO4)CC2)c1`, the B-score is -0.0474.

As to `CCCc1[nH]nc2c1C(c1ccc(OC)c(Cn3nc(C)c(Br)c3C)c1)C(C#N)=C(N)O2` (configuration not stated), the B-score is -0.964.

Take `O=C1N=C(N2CCCC2)S/C1=C\c1cccc(Br)c1`: the B-score was 0.36. Take `O=c1c(-c2ccccc2)coc2cc(O)ccc12`: the B-score is 1.09. Consider `CCOC(=O)CSc1nc2c(sc(=S)n2CCc2ccccc2)c(=O)n1Cc1ccco1`, for which the B-score is -3.99.

Turning to `CC1Cc2ccccc2N1CC(=O)Nc1ccc2c(c1)OC(F)(F)O2` (configuration not stated), the B-score was -4.17 (active). Regarding `CN1CCN(S(=O)(=O)c2ccc(N3CCN(S(=O)(=O)c4cccs4)CC3)nc2)CC1`, the B-score was 1.73.

As to `COc1ccc(C(=O)Nc2ccccc2C(=O)N/N=C/c2ccc(O)c(OC)c2)cc1`, the B-score is 0.134. Take `CC(=O)Nc1cccc(/C(C)=N/NC(=O)c2ccccc2Cl)c1`: the B-score was 0.407. Take `CCn1c(=O)cc(OCC(=O)NCCCN2CCN(c3cccc(Cl)c3)CC2)c2ccccc21`: the B-score was 0.375. In the case of `CCCCCCn1c(CN2CCCC(C)C2)nc2c1c(=O)n(C)c(=O)n2C` (configuration not stated), the B-score was -3.75 (active). For `COc1ccc(CCNC(=O)C2CCN(c3nn4c(=O)cc(C)nc4s3)CC2)cc1OC`, the B-score was 0.351. Under `COC(=O)Cc1nc2ccccc2[nH]1` stands 0.0867; under `O=C(CN1CCOCC1)Nc1ccccc1`, -0.393. With `CCOc1c2ccc(C(=O)NCc3ccc(OC(F)(F)F)cc3)cc2nn1C` the figure was -1.9. For `Cc1cc2c(c(=O)n1Cc1ccco1)C(c1ccccc1)C(C#N)=C(N)O2` (configuration not stated), the B-score was 0.691. Under `O=C(c1ccc(Cl)cc1)c1cnc(Nc2ccccc2)s1` stands 0.657. With `CC(C)=CCc1c(O)c(CC=C(C)C)c2occ(-c3ccc(O)cc3)c(=O)c2c1O` the figure was -0.844. Under `Cc1cc(-c2cccs2)nc(-n2cccc2)n1` stands 0.352; under `O=C(CN1C(=O)NC2(CCCC2)C1=O)Nc1ccc(F)c(F)c1F`, 0.274. For the molecule `COC(C[C@@H](O)C[C@H](O)[C@H](C)OCc1ccccc1)OC`, the B-score is 1.07. For `COC(C[C@@H](O)C[C@@H](O)[C@H](C)OCc1ccccc1)OC`, the B-score was 0.484. With `Cc1noc(C)c1C(=O)N(CC(=O)NC1CCCC1)Cc1ccccc1F` the figure was 0.408; with `CCn1nc(C)c(NC(=O)/C=C/c2ccc(OC)c(COc3ccc(Br)cc3)c2)c1C`, -3.94 (active); with `NC(=O)C1=C[C@@H](c2csc3ccccc23)C[C@@H](OCc2ccc(CO)cc2)O1`, -0.0524. Under `O=C(CSc1nc(C2CC2)nc2ccccc12)Nc1ccc2c(c1)OCCO2` stands 0.0431; under `COC(=O)CCCC1=CC2=CC(=O)C(C)(OC(=O)c3cccs3)C(=O)C2=CN1CC(C)C` (configuration not stated), 0.582; under `CC(C)C[C@H](NC(=O)Nc1cccc(C(F)(F)F)c1)C(=O)O`, 0.25. With `Cc1ccc(S(=O)(=O)Oc2ccc(/C=N/NC(=O)c3c(Cl)cnn3C)cc2)cc1` the figure was 0.419.
